IDE cell activ: IDE (human) activation, cell-based; AID 493087; HEK cells, FAbeta-B cleavage, fluorescence polarization; 0% vehicle, 100% cell-free pure enzyme wells; activation, % at 5.96 µM; 340,000 compounds, 0.073% hits; P14735;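 active = activation above the mean of all tested compounds plus 3 SD, set per screening campaign, cut at about 17% in these data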
Target sequence (P14735 whole entry, looked up): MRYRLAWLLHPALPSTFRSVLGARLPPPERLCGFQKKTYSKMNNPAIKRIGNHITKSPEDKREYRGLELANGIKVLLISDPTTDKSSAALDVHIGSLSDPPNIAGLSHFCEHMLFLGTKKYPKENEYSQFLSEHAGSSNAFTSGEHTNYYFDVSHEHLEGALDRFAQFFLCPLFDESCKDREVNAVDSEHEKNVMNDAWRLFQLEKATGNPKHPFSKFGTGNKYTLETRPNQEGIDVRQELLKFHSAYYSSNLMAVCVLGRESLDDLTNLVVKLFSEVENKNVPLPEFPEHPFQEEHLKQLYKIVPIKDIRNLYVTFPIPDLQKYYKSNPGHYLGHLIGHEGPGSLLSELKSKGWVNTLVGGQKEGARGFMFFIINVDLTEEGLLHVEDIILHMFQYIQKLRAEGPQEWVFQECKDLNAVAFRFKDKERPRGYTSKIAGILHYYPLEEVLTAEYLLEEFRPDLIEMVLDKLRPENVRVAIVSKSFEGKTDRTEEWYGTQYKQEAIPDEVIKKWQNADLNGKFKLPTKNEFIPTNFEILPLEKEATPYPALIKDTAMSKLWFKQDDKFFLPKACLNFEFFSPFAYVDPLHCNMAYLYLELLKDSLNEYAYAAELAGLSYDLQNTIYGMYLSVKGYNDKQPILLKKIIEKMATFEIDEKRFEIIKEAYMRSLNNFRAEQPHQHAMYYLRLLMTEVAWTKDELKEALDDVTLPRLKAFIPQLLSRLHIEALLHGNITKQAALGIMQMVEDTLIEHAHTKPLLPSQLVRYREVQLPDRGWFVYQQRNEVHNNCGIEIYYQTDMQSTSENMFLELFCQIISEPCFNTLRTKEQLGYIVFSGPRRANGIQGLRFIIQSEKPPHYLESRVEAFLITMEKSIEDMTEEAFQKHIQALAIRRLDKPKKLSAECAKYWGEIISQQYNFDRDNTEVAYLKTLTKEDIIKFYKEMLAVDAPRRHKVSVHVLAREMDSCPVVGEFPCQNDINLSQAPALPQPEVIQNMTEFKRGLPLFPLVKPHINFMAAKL
SKKanGAS inh: SKKanGAS growth inhibition | S. pyogenes SKKanGAS, kanamycin growth, BacTiter-Glo, 6 h | 300,000 compounds, 1.3% hits | inhibition, % at 7.5 µM;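 active = mean replicate score, as percent of positive control median, at least 50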;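 also: strain carries kanamycin resistance gene driven by streptokinase promoter and grows in 40 µg/ml kanamycin; loss of luminescence reflects streptokinase promoter inhibition or plain growth inhibition; 0% = median of DMSO wells and 100% = positive control at its reference dose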
PP5 primary: blocks human protein phosphatase 5 activity. purified PP5c, OMFP substrate fluorescence. inhibition, % at 6.7 µM. 320,000 compounds, 0.18% hits;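 active = inhibition above the campaign's mean inhibition across all tested compounds plus 3 SD, cut at about 9.5% in these data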;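 also: 0% = DMSO only and 100% = 100 µM cantharidin control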
IDE inh: inhibitors of human insulin-degrading enzyme in cells | P14735 | 320,000 compounds, 0.41% hits | HEK cells, FAbetaB cleavage, fluorescence polarization | inhibition, % at 5.59 µM;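 active = percent inhibition above the average of all tested compounds plus 3 SD, set per screening campaign, cut at about 16% in these data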;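 also: IDE supplied by intact live HEK cells; FP after avidin binding of uncleaved biotin substrate so inhibition keeps polarization high; 0% = DMSO wells and 100% = 60 µM reference IDE inhibitor Ii1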
Exocytosis inh: blocks lytic granule exocytosis. TALL-104 LAMP-1 surface exposure, flow cytometry; cells stimulated with thapsigargin and PMA. inhibition, % at 10 µM. 360,000 compounds, 0.66% hits. AID 651702;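 active = inhibition above about 55%, limit read from the data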
PP1 inh: PP1-alpha (human) inhibition in PP5 counter-screen. P62136. purified PP1alpha, OMFP fluorescence. inhibition, % at 6.7 µM. 320,000 compounds, 0.9% hits;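 active = inhibition above the mean inhibition of all tested compounds plus 3 SD, computed separately for each screening campaign, cut at about 15% in these data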
Active calls of the source: *; ? = inconclusive; · = not tested or not shown. Rows were chosen to be rich in hits. Some 2.8% of all compounds tested hit in one or more screens of this group.

SMILES	IDE cell activ	SKKanGAS inh	PP5 primary	IDE inh	Exocytosis inh	PP1 inh
C[C@@H](C[C@@H](O)[C@H](O)C(C)(C)O)[C@@H]1CC[C@]2(C)C3=CC[C@H]4C(C)(C)C(=O)CC[C@]4(C)[C@H]3CC[C@@]12C	-2.1	96.3*	4.0	1.7	-8.1	5.3
CNc1ncnc2c1ncn2-c1ccccc1	3.3	·	·	·	-2.0	·
CC1CCN(Cc2c(C(=O)N/N=C/c3cc(Cl)ccc3O)nnn2-c2nonc2N)CC1	4.8	66.0*	0.4	-3.9	-4.4	8.6
CCOc1ccc(NC(=O)CNC(=O)c2ccc(OC)cc2)cc1	1.2	-5.8	1.8	2.5	-3.6	-6.4
Cc1nn(Cc2ccc(F)cc2)c2sc(C(=O)Nc3ccccc3N3CCOCC3)cc12	2.2	9.6	2.8	2.7	-5.7	1.1
Nc1nc(-c2ccccn2)nc(N)c1Cc1ccccc1F	2.7	79.5*	4.3	-5.5	0.5	14.0
CCOc1ccc(/C=N/NC(=S)NC2CC3CC2C2C=CCC32)cc1 (centres undefined)	·	64.2*	3.3	-5.4	-1.7	-1.8
COc1ccc(-c2cc(-c3ccc(C)cc3)n[nH]2)c(O)c1	-0.9	77.1*	6.0	3.4	-2.9	1.2
C=CCN(c1ccccc1)S(=O)(=O)c1cccc(C(=O)Nc2nc3ccccc3[nH]2)c1	-0.6	20.8	-3.3	3.0	6.6	16.7*
COc1ccc(/C=N/Nc2nc(Nc3ccccc3)nc(N3CCCCC3)n2)cc1OC	-1.1	72.0*	4.0	3.4	1.2	0.0
CS(=O)(=O)c1ccc(C(=O)OCc2nnc(-c3ccc(Cl)cc3)o2)cc1[N+](=O)[O-]	2.5	0.6	3.5	6.0	59.7*	0.0
CC1(C)CC[C@]2(C(=O)O[C@@H]3O[C@H](CO)[C@@H](O)[C@H](O)[C@H]3O)CC[C@]3(C)C(=CCC4[C@@]5(C)CC[C@H](O[C@@H]6O[C@H](C(=O)O)[C@@H](O[C@H]7OC[C@@H](O)[C@@H](O)[C@@H]7O)[C@H](O)[C@H]6O)C(C)(C)C5CC[C@]43C)[C@@H]2C1 (some centres undefined)	3.5	·	·	-0.4	55.8*	·
O=C1c2cccc3c(O)ccc(c23)C(=O)N1Cc1ccco1	29.7*	11.7	·	·	8.3	·
CCc1nc2ccc(C(=O)NCCC(C)C)cn2c1N(CC)CCN(C)C	·	·	·	·	1.2	·
CC(O)(c1ccc(Cl)cc1)C(c1ccccc1)c1ccccn1 (centres undefined)	2.9	·	·	·	-0.1	·
COc1ccc(C(=O)NCCCn2ccnc2)cc1	6.0	-3.8	3.1	-4.5	-0.8	-1.4
COc1ccc(NCc2nn(CC(=O)c3ccc(Br)cc3)c3[n+]2CCCCC3)cc1	7.0	-2.8	-2.3	-2.4	3.1	2.3
O=S(=O)(Nc1nc(-c2sccc2Cl)cs1)c1cc(Cl)ccc1Cl	5.0	84.8*	1.6	-2.9	11.4	19.0*
Oc1ccccc1/C=N/NC(=S)NC1CC2CCC1C2 (centres undefined)	-4.0	69.7*	2.8	14.8	10.0	7.0
Cc1ccc(S(=O)(=O)N2CCCCC2)cc1NC(=O)COC(=O)c1cccc(O)c1	·	·	·	·	-2.6	·
Cc1ccc(N=Cc2cccc(O)c2O)c(C)c1	0.5	57.2*	1.3	-6.3	92.9*	2.8
CC(=O)Nc1cccc(NC(=O)CSc2n[nH]c(-c3ccccc3)n2)c1	-1.2	·	-0.2	-3.0	-5.6	-0.7
Cc1cc2c(=O)n(Cc3ccco3)c(SCC(=O)N3CCCc4ccccc43)nc2s1	9.1	58.1*	3.4	-3.7	1.1	14.6
CCNc1nc(SCCOc2ccc(C)cc2)nc(N(C)C)n1	7.5	1.8	0.7	-1.6	-1.3	2.4
C=C(C)COc1ccc(-c2ncncc2Oc2ccc(OC)cc2)c(O)c1	6.3	55.3*	3.4	-0.6	-5.6	3.5
SMILES	IDE cell activ	SKKanGAS inh	PP5 primary	IDE inh	Exocytosis inh	PP1 inh
Cc1cccc(/N=C/c2sc3ccccc3c2O)n1	2.6	17.8	1.4	1.0	-3.6	-0.1
COC(=O)C[C@@H]1C=C[C@H](NC(=O)Nc2cc(F)ccc2F)[C@@H](CO)O1	·	·	·	·	-1.0	·
CC1=C(C(=O)Nc2ccccc2C(=O)NCCCOC(C)C)SCCO1	3.3	-3.1	-3.7	1.2	-9.1	-4.1
Cc1c(Cl)cccc1-c1ccc(C(=O)N2CCN(c3ccc([N+](=O)[O-])cc3)CC2)o1	-1.3	33.6	4.1	-7.0	58.4*	-0.4
CCOC(=O)C1=C(C)NC(=S)NC1c1ccc(OCC(=O)N2CCCCC2)cc1 (centres undefined)	-3.7	0.2	0.0	4.1	-4.9	6.4
Cc1cc(-c2csc3nc[nH]c(=S)c23)cc(C)c1C	-13.6	91.6*	1.4	5.5	2.7	6.1
CC(NC(=O)Nc1nnc(C(F)(F)F)s1)(C(F)(F)F)C(F)(F)F	4.8	84.1*	2.5	-2.6	3.0	3.4
O=C(NC(=S)NNC(=O)c1cccs1)c1ccc(Br)o1	-2.2	101.1*	-0.1	-5.6	1.4	2.7
CN(C)C1(CNC(=O)C2CCN(S(=O)(=O)c3cccc(C(F)(F)F)c3)CC2)CCCCC1	1.2	4.8	-1.0	-6.2	2.1	-0.9
O=C(Nc1ccc(N2CCCC2)c(Cl)c1)c1cccc(-c2cc3ccccc3oc2=O)c1	0.3	8.9	1.5	5.4	-6.1	15.7*
CCN(CC)c1ccc(/C=C(\C#N)C(N)=O)cc1	-1.6	·	·	·	1.3	·
O=S(=O)(c1cnc[nH]1)N1CCN(C(c2ccc(F)cc2)c2ccc(F)cc2)CC1	1.2	-2.9	1.8	2.7	-1.9	8.2
O=C(c1ccco1)N1CCN(c2ncnc3c2[nH]c2ccc(Cl)cc23)CC1	·	3.8	1.9	67.5*	·	-1.7
CCOc1cc([N+](=O)[O-])cc(/C=N/NC(=O)c2c(-c3ccccc3)noc2C)c1O	4.2	91.8*	2.4	-1.9	6.1	9.9
Cc1ccc(S(=O)(=O)N2[C@H](CC(=O)Oc3ccccc3)OC[C@@H]2C(C)C)cc1	·	·	·	·	-2.0	·
CCn1c(SCC(=O)Nc2cccc(C)c2)nc2nc3c(cc2c1=O)COC(C)(C)C3	-3.5	-2.7	1.8	13.4	1.3	6.2
CN1C(=O)/C(=C\C=C2/CCCN2C)N(C)C1=S	-6.4	9.8	1.8	-0.1	-0.9	-1.2
Cc1ccccc1-n1nc(C(=O)c2cccs2)cc(-c2nc3ccccc3[nH]2)c1=N	1.4	86.0*	0.9	1.9	-1.0	13.4
O=C(CSc1ccccn1)Nc1nonc1[N+](=O)[O-]	2.5	?	0.9	4.0	58.6*	-0.8
O=C(CNC(=O)c1ccco1)NNC(=O)c1cccc(Cl)c1	-3.4	·	·	-3.4	-5.1	·
CC1C(=O)C(C)C(c2cc(Cl)ccc2O)NC1c1cc(Cl)ccc1O (centres undefined)	2.9	74.1*	6.7	3.5	16.8	6.6

Screening results deposited in PubChem by several laboratories.
